# Experimental data taken from ChEMBL document CHEMBL3988442, “University of Dundee, Small-Polar-MMV Screening Library” (2021).
# The whole screen tested about 48,000 compounds, of which about 13,000 (27%) showed an effect of 50% or more. Some of the results follow.
# Test system: Wolbachia pipientis
# Test: Anti-Wolbachia Cell-Based Screen
# Assay type: functional
# Design: scale not given: in the data most compounds retested in dose-response had high values
# Settings: 5 µM
row,Structure (SMILES),Percent Effect [%]
1,CN(c1ncc(C(N)=O)cc1Cl)C1CCC(c2ccccc2)CC1 (centres undefined),-13.88
2,CC(C)NC[C@@]1(COc2ccccc2)C[C@@H](O)[C@@H](O)C1.Cl,3.998
3,CC(C)c1nc2c(n1C)CCN(CCS(=O)(=O)c1ccccc1)C2,16.54
4,Cn1ncc2c(=O)[nH]c(N3CCCC3c3cccc(Cl)c3)nc21 (centres undefined),-9.423
5,CC(=O)Nc1nc(CN2CCOC(Cn3cncn3)C2)cs1 (centres undefined),64.84
6,COc1cc(C(=O)N2CCO[C@H]3[C@H](OCC4CC4)CC[C@@H]32)ccc1F,35.93
7,NC(=O)CSc1ccccc1NCc1nc(Cc2ccccc2)no1,-16.37
8,Cc1ncc2c(n1)CN(Cc1nnc(-c3occc3C)o1)CC2,2.201
9,Cc1cc(NC(=O)CN2CCC(N3CCNC3=O)CC2)on1,131.4
10,Cc1ccc(-c2nc(CC(=O)NCC3CCOC3)cs2)o1 (centres undefined),7.713
11,Nc1ccc(CC2CCCN(Cc3c[nH]cn3)C2)nn1 (centres undefined),105.7
12,CCc1nc(CNc2ccc(C(=O)NCc3ccco3)cc2C)no1,-7.097
13,Cc1cc(CNc2ccnn2CC(C)C)ccc1-n1cncn1,-23.25
14,CO[C@H]1COCCN(C(=O)c2cc(C)oc2C(F)(F)F)C1,-0.5452
15,CC(NC(=O)N1CCc2ccccc21)c1nncn1C (centres undefined),-4.094
16,COCCN(Cc1ccccn1)C(=O)CC1OCCc2ccccc21 (centres undefined),-5.998
17,CC1=NOC(C(=O)N2CCC(O)(c3ccc4nc(C)ccc4c3)CC2)C1 (centres undefined),-15.54
18,CCc1nc(C)c(C(=O)N(C)Cc2cnc3ccccn23)o1,-30.87
19,CN1CCN(C(=O)[C@@H]2CN(C)C[C@]23COc2ccc(F)cc2C3=O)CC1,67.23
20,COc1ccc(NCc2ccccc2N2CCN(C(C)=O)CC2)cn1,3.995
21,CN(Cc1ccc(N(C)C)cc1)C(=O)NCc1nnc2n1CCC2,115.6
22,CN1C2(CCN(Cc3ccc(F)cc3)C2)c2ccccc2S1(=O)=O (centres undefined),8.528
23,c1cncc(-c2nc3c(c(NCC4(c5ccncc5)CC4)n2)CCC3)c1,-14.36
24,Cc1noc(C)c1CN1CCc2ncc(Cn3cccn3)n2CC1.O=C(O)C(F)(F)F,-5.332
25,Cc1ccc(CNCc2ccc(-n3nc(C)cc3C)nc2)cc1,-14.48
26,O=C(O)C(F)(F)F.O=c1ccc2c(n1CC1CC1)CCC(NCc1cccs1)C2 (centres undefined),108.8
27,O=C(C1CCOC1)N1CCN(Cc2ccncc2)c2ncccc2C1 (centres undefined),109.7

row,Structure (SMILES),Percent Effect [%]
1,CN(CCCc1cnn(C)c1)C(=O)C1CCOC1 (centres undefined),-24.42
2,CN1CCc2nc(N(C)C)nc(N3CCC(O)CC3)c2C1,12.64
3,COc1cc(C(=O)N2CCC(O)(CN3CCOCC3)C(C)(C)C2)ccn1 (centres undefined),1.548
4,O=C(O)C(F)(F)F.O=C(O)C(F)(F)F.c1cc(CN2C[C@@H]3OCCN(CC4CC4)[C@@H]3C2)n[nH]1,105.8
5,CS(=O)(=O)N[C@@H]1COC[C@@H]2CN(Cc3ccco3)C[C@@H]21,121.7
6,COc1cccc(C(=O)N2CCN(C(=O)CCCn3ccnc3)CC2)c1,-1.45
7,CC1CCC(O)(CN2CCN(CCNC(=O)C3CCC3)CC2)CC1 (centres undefined),8.242
8,CN1CCCC2(CCN(c3cc(C(F)(F)F)nc(N(C)C)n3)C2)C1=O (centres undefined),7.307
9,Cc1cccnc1CN1CCN(Cc2ccc(-c3cc[nH]n3)o2)CC1,0.5837
10,FC(F)(F)Cn1ccnc1CNCCn1cccn1,-10.84
11,Cc1cccc(CN2CCc3[nH]nc(C(=O)N4CCOCC4)c3C2)n1,9.618
12,CCCC1CCCN(C(=O)CNC(=O)c2ccoc2C)CC1 (centres undefined),7.571
13,Cn1cnc(S(=O)(=O)NCCCN2CCCCCC2=O)c1Cl,103.8
14,Cc1ccc2c(c1)OCCCC2NCc1nccn1CC(C)C (centres undefined),-15.26
15,CCc1nccn1-c1cccc(C2CCCN2S(=O)(=O)N(C)C)n1 (centres undefined),103.4
16,COc1cc2c(cc1OC)S(=O)(=O)N(Cc1ccc(C)cc1)C2=O,-15.41
17,Cc1ncsc1CCN(C)C(=O)c1ncccc1O,-5.816
18,CCOc1cccc2c1OCC(C(=O)NS(=O)(=O)c1ccc(Br)s1)=C2,97
19,O=C(NCCNC(=O)C1Cc2cc(F)ccc2O1)C1CCCCC1 (centres undefined),14.96
20,CN1C[C@H](O)C[C@H]1c1nc(-c2ccc(OC(F)(F)F)cc2)no1,-6.164
21,Cc1cccc(C)c1-n1nnnc1C1(NCc2ccco2)CCCC1,75.79
22,CC1(C)[C@H]2CC=C(CN3CCCn4nc(C(=O)O)cc4C3)[C@@H]1C2,-7.582
23,COCCN1CCN(CC(=O)NC2(C#N)CCCC2)CC1,5.801
24,COc1cc2nc(C)n(CC(=O)NCCCN(C)C)c(=O)c2cc1OC,20.74
25,Cc1ccc(-c2csc(N)c2C#N)cc1,-4.785
26,CC(=O)N1CCN([C@@H]2CC[C@@H](NC(=O)c3cncc(C)c3)[C@H]2O)CC1,-9.247
27,O=C(NC1CCCN(CCCc2ccccc2)C1)C1=CCCCC1 (centres undefined),81.9
